This is a sample that favours compounds with a hit; in the whole collection about 3.9% have one here.
Bead autofluor: flagged as autofluorescent in microsphere protease counterscreen. compound autofluorescence counterscreen, microsphere flow cytometry; hits give high values. fluorescence intensity (no concentration beside the values). 3.1% of 360,000 active. AID 624483; in the data active means fluorescence intensity above about 16000; inconclusive means no clear call, values can overlap the other calls
BoNT-A LC inh2: blocks Botulinum neurotoxin A light chain protease. multiplex microsphere protease substrate cleavage, flow cytometry. inhibition, % at 10 µM. 0.17% of 360,000 active. AID 588499; further: plate controls were buffer without enzyme for full effect and enzyme alone for no effect
CCHFV vOTU inh: blocks the CCHF virus ovarian tumor domain protease; CCHFV vOTU protease, Pep-AMC fluorescence; inhibition, % at 11.5 µM; 0.55% of 370,000 active; AID 651958; in the data active means inhibition above about 30%; further: 0% = vehicle wells with enzyme and 100% = no enzyme wells
Anthrax LF inh2: inhibitors of Bacillus anthracis lethal factor protease. inhibition, % at 10 µM. multiplex microsphere protease cleavage assay, LF. P15917. 0.12% of 360,000 active; further: plate controls were buffer without enzyme for full effect and enzyme alone for no effect
Target sequence (P15917 whole entry, looked up): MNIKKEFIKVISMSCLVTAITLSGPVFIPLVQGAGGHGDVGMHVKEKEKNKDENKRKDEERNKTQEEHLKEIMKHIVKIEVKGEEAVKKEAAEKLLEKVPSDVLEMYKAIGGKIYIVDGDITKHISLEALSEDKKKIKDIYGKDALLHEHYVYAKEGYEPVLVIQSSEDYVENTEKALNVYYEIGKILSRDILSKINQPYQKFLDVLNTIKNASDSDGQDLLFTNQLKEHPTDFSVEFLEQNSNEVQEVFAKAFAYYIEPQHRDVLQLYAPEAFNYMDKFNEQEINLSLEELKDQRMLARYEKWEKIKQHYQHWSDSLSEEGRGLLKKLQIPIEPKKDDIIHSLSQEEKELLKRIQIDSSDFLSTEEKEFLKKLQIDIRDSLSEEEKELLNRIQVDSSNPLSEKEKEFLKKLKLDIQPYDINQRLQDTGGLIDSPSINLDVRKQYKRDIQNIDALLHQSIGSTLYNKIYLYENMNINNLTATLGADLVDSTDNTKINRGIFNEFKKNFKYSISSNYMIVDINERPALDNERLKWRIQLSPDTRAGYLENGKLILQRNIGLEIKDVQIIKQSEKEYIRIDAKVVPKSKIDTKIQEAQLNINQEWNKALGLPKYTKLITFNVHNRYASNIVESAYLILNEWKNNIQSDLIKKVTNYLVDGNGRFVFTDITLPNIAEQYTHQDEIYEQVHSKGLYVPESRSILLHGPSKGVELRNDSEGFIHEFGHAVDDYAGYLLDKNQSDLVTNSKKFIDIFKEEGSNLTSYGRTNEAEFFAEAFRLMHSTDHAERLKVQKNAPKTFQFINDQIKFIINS
BoNT-F LC inh: blocks Botulinum neurotoxin F light chain protease; Multiplex microsphere protease cleavage assay, flow cytometry; inhibition, % at 10 µM; 0.22% of 360,000 active; in the data active means inhibition above about 35%, passing the limit was not always enough; inconclusive means no clear call, values can overlap the other calls; further: plate controls were buffer without enzyme for full effect and enzyme alone for no effect
3CLpro inhibitor: SARS-CoV 3CLpro protease inhibition. P0C6X7. recombinant SARS-CoV 3CLpro, quenched FRET peptide cleavage. inhibition, % at 6 µM. 0.14% of 290,000 active. AID 1706; in the data active means inhibition above about 12%
The depositor's hits bear a star; ? = inconclusive; . = no result given. Unless noted, no stated cut-off is given here; in the data, active means inhibition above about 30%; inconclusive means no clear call, values can overlap the other calls; inactive means below that.

SMILES	Bead autofluor	BoNT-A LC inh2	CCHFV vOTU inh	Anthrax LF inh2	BoNT-F LC inh	3CLpro inhibitor
COc1ccccc1CNC(=O)CCn1c(=O)[nH]c2ccsc2c1=O	21437*	?	-6	0	-8	5
Cc1ccccc1OCCCCn1cnc2ccccc21	10525	-2	6	-5	-6	4
COc1ccc(/C=C2\SC(=S)N(NS(=O)(=O)c3ccc(C)cc3)C2=O)c(OC)c1	3606	-1	1	2	-2	2
COc1ccc(C(=O)NNC2=NCCCCC2)cc1	4396	-1	-4	-8	-3	0
COc1ccc(N(C(=O)c2snc(C(N)=O)c2N)C(C(=O)NC2CCCC2)c2ccc(F)cc2)c(OC)c1 (centres undefined)	3611	0	2	-18	-7	-3
CCCC(=O)N(Cc1cc(=O)[nH]c2ccccc12)c1ccc(OC)cc1	3885	-1	17	-3	-9	-3
O=C1NC(=O)/C(=C\c2ccc(OCc3cccc([N+](=O)[O-])c3)cc2)N1	3987	0	5	-1	0	-1
COc1ccc2[nH]cc(C(C)c3c[nH]c4ccccc34)c2c1 (centres undefined)	.	.	7	.	.	.
COc1ccccc1-c1c(C)oc2c(CN3CCN(C)CC3)c(O)ccc2c1=O	21100*	?	-176	-2	-2	2
Cn1c(SCC(=O)NCc2ccco2)nnc1C1CCCC1	6342	-2	6	1	1	-1
Cc1ccsc1/C=c1\sc2ncnn2c1=O	20527*	-2	6	-1	-2	1
N#Cc1ccc(S(=O)(=O)Nc2ccccc2N2CCOCC2)cc1	.	.	4	.	.	.
Cc1cc(C(=O)Nc2ccccn2)cs1	22600*	0	1	-2	0	-1
C=CCn1c(N)c(C(=O)N2CCOCC2)sc1=S	19777*	?	9	-2	5	-2
O=C1N(Cc2cccc(Cl)c2)C[C@@H]2C[C@@H](c3cccc4cccnc34)N3CCC[C@@]123	24208*	2	10	-10	1	3
CCc1ccc(NC(=O)C(CC)Sc2nc3cc4c(cc3c(=O)n2Cc2ccco2)OCO4)cc1 (centres undefined)	20624*	?	-1	-2	-3	5
O=C(O)Cc1sc(Nc2ccccc2)nc1-c1cccs1	6002	3	21	4	9	2
COc1cccc(C2NC(=O)NC(C)=C2C(=O)Nc2ccc(C)cc2)c1OC (centres undefined)	9014	-2	-4	-14	-21	4
O=C(Cc1cccc(NC(=O)C2CCCN(C(=O)C3CCCCC3)C2)c1)Nc1cccc(C(=O)N2CCOCC2)c1 (centres undefined)	3696	0	-12	-6	2	.
COc1ccc(-c2nnn(CC(=O)N(Cc3ccco3)C(C(=O)NCC3CCCO3)c3ccco3)n2)cc1 (centres undefined)	2546	0	9	0	1	3
COc1ccc(/C=C2\CC3(OC(=O)c4ccc(F)cc4)CCCN2C3)cc1 (centres undefined)	.	.	10	.	.	.
COc1ccc(-c2nn3c(-c4ccccc4)nnc3s2)cc1	20178*	0	8	0	0	-4
C=CCOc1ccccc1/C=N/O	24314*	?	-8	-2	-5	-1
COc1ccc(OC)c(NC(=O)Nc2cccc(Cn3cccn3)c2)c1	21355*	-1	-2	-2	-2	0
CCOc1ccc(NC(=O)c2ccccc2OCC(=O)c2ccc(C)cc2)cc1	23534*	-1	-2	0	2	4
SMILES	Bead autofluor	BoNT-A LC inh2	CCHFV vOTU inh	Anthrax LF inh2	BoNT-F LC inh	3CLpro inhibitor
Cc1cc(NC(=O)CSc2nc3ccsc3c(=O)n2CCCCC(=O)O)no1	16845*	-1	-6	-2	0	6
CCOC(=O)C1=C(C)N=c2s/c(=C\c3ccc(OCC(=O)O)cc3)c(=O)n2C1c1ccccc1 (centres undefined)	3485	0	9	4	20	6
CC(Cc1ccccc1)NC(=O)C1(c2ccccc2)CCOCC1 (centres undefined)	22824*	?	-4	-2	-1	-1
CC(C)C(=O)c1cc2c(cc1NC(=O)Nc1cccc3ccccc13)OCCO2	.	.	.	.	.	-1
CCCc1nnc(NC(=O)Cn2c(=O)oc3cc(Br)ccc32)s1	21386*	2	-9	-1	4	5
CC(C)[C@H](NC(=O)OC(C)(C)C)C(=O)N1CCC(Oc2cccnc2)CC1	.	.	-5	.	.	.
COc1ccccc1NC(=O)N1CCCC(C(=O)Nc2cccc(C)c2C)C1 (centres undefined)	8686	1	-9	3	1	3
CC(C)(C)NC(=O)NC(=O)CN1CCN(S(=O)(=O)c2ccccc2)CC1	16805*	-13	10	-10	-58	-1
Cc1ccc(C)n1-n1c(C)nc2scc(-c3ccccc3)c2c1=O	21049*	-2	1	-3	-2	2
Cc1cc(C)c(Cn2c(=O)[nH][nH]c2=O)cc1Cn1c(=O)[nH][nH]c1=O	3778	-1	-17	-8	-8	.
COC(=O)c1ccccc1S(=O)(=O)N(Cc1ccco1)Cc1cc2cc(OC)ccc2[nH]c1=O	22912*	1	-9	2	2	1
CC(=O)Nc1ccc(S(=O)(=O)Oc2cccc(N3C(=O)C4CC=CCC4C3=O)c2)cc1 (centres undefined)	6986	-1	-10	-7	-3	1
CN(C(=O)CSc1nc(-c2ccccc2)cn1N)C(c1ccccc1)c1ccccc1	24699*	-4	-13	-11	-5	0
CC(C)NC(=O)c1cc(C2CCCCN2S(=O)(=O)c2ccc(F)cc2F)on1 (centres undefined)	4039	0	-4	4	1	.
Cc1ccc(C(=O)CSc2nnc(-c3cccnc3)n2N)cc1	15409	1	8	-8	2	3
CCN(CC)S(=O)(=O)c1cccc(C(=O)NCCc2ccccc2)c1	16952*	-3	2	-3	0	-2
COc1ccccc1OCC(O)Cn1c(=N)n(Cc2ccccc2)c2ccccc21 (centres undefined)	24188*	-1	4	-2	-1	1
N#Cc1c(NC(=O)CSc2nc3c(c(C(F)(F)F)n2)CCc2ccccc2-3)sc2c1CCCC2	22691*	-2	-15	-1	0	5
CCC(=O)N1CCN(c2ccccc2NC(=O)Cc2ccc(Cl)cc2)CC1	6340	0	-3	-13	-1	-2
O=C(Nc1ccccc1C(F)(F)F)OC1CCC12CCC(c1ccccc1)CC2 (centres undefined)	.	.	12	.	.	.
O=C(Nc1ccccc1OC(F)F)c1ccccc1	8328	0	-12	1	0	1
COC(=O)c1cc2c(c3c4ccccc4n(S(=O)(=O)c4ccccc4)c13)C(=O)N(C)C2	.	.	2	.	.	.
O=C1c2cccc(NCCCNCCO)c2C(=O)c2cccc(NCCCNCCO)c21	2093	30*	22	-56	-102	.
C=CCNC(=O)c1ccc(-c2nc(-c3ccc(Cl)cc3Cl)cs2)cc1	8615	0	0	-9	-1	2
CN(CC(=O)O)S(=O)(=O)c1ccc(F)cc1	10317	0	24	0	-9	-2

Screening data: PubChem, several laboratories
